Data from the supplement of paper PMC12636033.
± gives the standard deviation of the averaged measurements. In all, about 33,000 sequences were measured (“E-score (rank enrichment, -0.5 to 0.5)”: median about -0.0068, highest 2% from about 0.24 on). The full list was thinned out, with the highest values kept by preference.

Tested on: muMax20 (Max(13-93) K31hArg/K57hArg, M65Nle)
Assay: PBM 8-mer E-score (E-score (rank enrichment, -0.5 to 0.5)); higher = stronger preferential binding
Procedure: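 Protein binding microarray (universal PBM chip covering all 10-mers in fixed probe flanks) with chemically synthesized human Max(13-93) bHLH-LZ analogs (not full-length Max) bearing noncanonical residues (hArg, Tha, Aib, Nle at 65) and aromatic Cys staples. Read-out per 8-mer (and its reverse complement): E-score (rank-based enrichment, -0.5 to 0.5) and Z-score of median probe intensity.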

| Sequence | PBM 8-mer E-score |
| --- | --- |
| CGGCGCGC | 0.00798 ± 0.069 |
| AGTATACA | 0.175 ± 0.1 |
| AAGATGAG | -0.0108 ± 0.035 |
| ACCACGCA | -0.00629 ± 0.023 |
| CTTTTATA | 0.184 ± 0.01 |
| CATGTTGA | 0.193 ± 0.044 |
| AAAAGCAG | -0.0145 ± 0.05 |
| ATGGTCGG | 0.12 ± 0.014 |
| TATATAAA | 0.304 ± 0.05 |
| CGTGCACA | 0.098 ± 0.028 |
| CATCCGGA | -0.0933 ± 0.064 |
| GTAATAAA | 0.154 ± 0.041 |
| AGGTGATG | -0.00343 ± 0.027 |
| ACGTGATC | 0.286 ± 0.1 |
| GTGACACA | 0.0546 ± 0.001 |
| GGTCCAAC | -0.234 ± 0.16 |
| CGCTCGAA | -0.156 ± 0.0039 |
| AAACTAAC | 0.121 ± 0.026 |
| ACATACAG | 0.242 ± 0.017 |
| TCCCTAGA | -0.0505 ± 0.13 |
| GATTATTA | 0.118 ± 0.064 |
| CTACTTTA | 0.0793 ± 0.013 |
| CTATTTAA | 0.0343 ± 0.057 |
| AGAGAACC | -0.143 ± 0.11 |
| ACCTAGCG | -0.048 ± 0.057 |

| Sequence | PBM 8-mer E-score |
| --- | --- |
| GAAGACGA | -0.0988 ± 0.065 |
| ACGTGGAC | 0.27 ± 0.08 |
| CAGTGCAC | -0.103 ± 0.061 |
| GATCAACA | 0.0109 ± 0.0053 |
| AATCAGCC | -0.00374 ± 0.048 |
| TCAATACA | 0.18862 ± 0.00013 |
| CACGCGAG | 0.0936 ± 0.048 |
| ACAATAAA | 0.275 ± 0.025 |
| GGAATATA | 0.0712 ± 0.077 |
| ATAACCGG | -0.0406 ± 0.073 |
| GACGCCAC | -0.137 ± 0.094 |
| CCGTGGAG | -0.131 ± 0.092 |
| CTGTACAA | 0.045 ± 0.052 |
| GCATATGA | 0.186 ± 0.04 |
| CAATGTAC | 0.115 ± 0.019 |
| CGCCGCTA | -0.204 ± 0.0029 |
| TATATATA | 0.228 ± 0.091 |
| GGTTACAC | 0.151 ± 0.076 |
| CAACAATA | 0.324 ± 0.022 |
| ACATGCGT | 0.243 ± 0.13 |
| CAAAAATA | 0.176 ± 0.0026 |
| ACATGCAT | 0.294 ± 0.053 |
| CACATGGC | 0.269 ± 0.088 |
| ACGACACA | -0.0466 ± 0.022 |
| GCCCATTA | -0.0555 ± 0.034 |

| Sequence | PBM 8-mer E-score |
| --- | --- |
| TGCACCCA | 0.0653 ± 0.034 |
| AGGCTATG | -0.0609 ± 0.077 |
| GGAATTAA | 0.1996 ± 0.0018 |
| ATGGGCGC | -0.129 ± 0.1 |
| ATGCGCAC | -0.00186 ± 0.029 |
| GAGAGTCA | 0.0012 ± 0.088 |
| AGCAAATG | 0.0747 ± 0.051 |
| CGCCGACC | -0.14 ± 0.057 |
| ACGTGGAA | 0.195 ± 0.017 |
| GTCCGATA | -0.0402 ± 0.11 |
| TACTGTGA | 0.0496 ± 0.099 |
| ATGTAATA | 0.2587 ± 0.0011 |
| AAGCCTAG | 0.0589 ± 0.067 |
| ACAACAAC | 0.125 ± 0.024 |
| CTAACATC | 0.042 ± 0.045 |
| CAAACAAA | 0.185 ± 0.03 |
| ACATGTCC | 0.132 ± 0.091 |
| CATAATCA | 0.08 ± 0.021 |
| TGAGCGCA | -0.0144 ± 0.0021 |
| CTCCTAGC | -0.136 ± 0.081 |
| ATCTTGAA | 0.0915 ± 0.096 |
| TCGATTAA | 0.261 ± 0.051 |
| CAACAATG | 0.137 ± 0.096 |
| AAATGTGG | 0.139 ± 0.016 |
| CACGTTTA | 0.0929 ± 0.011 |

| Sequence | PBM 8-mer E-score |
| --- | --- |
| ACCTATAC | 0.0268 ± 0.14 |
| ACGCTCTA | 0.000195 ± 0.019 |
| ATTATATC | 0.247 ± 0.031 |
| AAGTCATT | 0.131 ± 0.027 |
| CGGCGACC | -0.159 ± 0.097 |
| TTATTAAA | 0.142 ± 0.044 |
| AACGCCCA | -0.077 ± 0.015 |
| CTAAGTGC | -0.0257 ± 0.067 |
| GACGTGGA | 0.04 ± 0.064 |
| GATGTGCA | 0.03 ± 0.16 |
| AATTGATA | 0.232 ± 0.016 |
| GAAACAAA | 0.236 ± 0.039 |
| CTCAGAGC | -0.28 ± 0.041 |
| ATTAGTAC | 0.0781 ± 0.08 |
| CGGCGGGA | -0.2043 ± 0.0015 |
| CCGAAAGG | -0.0656 ± 0.13 |
| GGTGAAAA | -0.0373 ± 0.0061 |
| CAAATACA | 0.325 ± 0.037 |
| CCCGCCCG | -0.0341 ± 0.0082 |
| CCTGAAAG | 0.0218 ± 0.0043 |
| ATTAATAG | 0.255 ± 0.09 |
| GAAACGGC | 0.0377 ± 0.059 |
| CTATCGTC | -0.0258 ± 0.024 |
| AGCTTGCA | -0.0404 ± 0.11 |
| CCGTGACC | -0.272 ± 0.029 |

| Sequence | PBM 8-mer E-score |
| --- | --- |
| CCACCGCA | -0.117 ± 0.1 |
| TTAAATAA | 0.18 ± 0.063 |
| ATCAAGCA | 0.012 ± 0.021 |
| ACTTCCTC | 0.052 ± 0.096 |
| TCCATTAA | -2.5e-05 ± 0.096 |
| GTGATTAA | 0.256 ± 0.066 |
| ACTGAGGA | -0.126 ± 0.025 |
| GCATTACA | 0.142 ± 0.017 |
| GGATAGAA | 0.123 ± 0.013 |
| TAAGATTA | 0.129 ± 0.04 |
| TGCTCGAA | 0.069 ± 0.0081 |
| ATCACATA | 0.168 ± 0.048 |
| AGCCTCAT | 0.0933 ± 0.064 |
| CTTGAGTC | -0.0129 ± 0.11 |
| ACCACGTC | 0.0772 ± 0.1 |
| AAACACGC | 0.198 ± 0.0045 |
| ACACGTGA | 0.432 ± 0.055 |
| ACTATTAG | -0.0835 ± 0.051 |
| ATCGTAAG | 0.00053 ± 0.19 |
| CGGGGGGA | -0.222 ± 0.029 |
| CGGTCCTA | -0.17 ± 0.11 |
| CGTATAGA | 0.0652 ± 0.077 |
| AAGTGATC | 0.074 ± 0.034 |
| ACGTGGGG | 0.16 ± 0.039 |
| GATGCTGA | -0.131 ± 0.16 |

| Sequence | PBM 8-mer E-score |
| --- | --- |
| TAACGAGA | 0.263 ± 0.054 |
| CAATAATC | 0.0932 ± 0.028 |
| AAAAAGCC | 0.166 ± 0.028 |
| GTGCATCA | 0.145 ± 0.039 |
| ATAAAGTG | 0.0933 ± 0.062 |
| AATATTTC | 0.209 ± 0.035 |
| CCCAATTC | 0.249 ± 0.0091 |
| ACTTTTGC | 0.0617 ± 0.018 |
| TGCGGCAA | 0.0884 ± 0.051 |
| GTTGTTTA | 0.32 ± 0.063 |
| ACATAGCA | 0.272 ± 0.032 |
| TGCGAACA | 0.109 ± 0.11 |
| ATAACGTC | 0.121 ± 0.0034 |
| GAACAATA | 0.0766 ± 0.03 |
| AGTTAGTA | 0.27 ± 0.033 |
| CAGATATA | 0.0469 ± 0.045 |
| ATGCCCAG | -0.219 ± 0.063 |
| CTATCATA | 0.208 ± 0.054 |
| AGTTAGTC | -0.094 ± 0.036 |
| CAAAACAC | -0.0123 ± 0.11 |
| AAACGGCT | -0.0843 ± 0.069 |
| TGGTACAA | 0.253 ± 0.084 |
| ACGAAAAC | 0.248 ± 0.03 |
| TCTTATAA | 0.115 ± 0.051 |
| ATATTATA | 0.308 ± 0.012 |

| Sequence | PBM 8-mer E-score |
| --- | --- |
| CCACGCGG | 0.416 ± 0.005 |
| CTAATACA | 0.248 ± 0.047 |
| GCAGGTCA | -0.191 ± 0.0023 |
| ACATGAGT | 0.0854 ± 0.027 |
| TGTACACA | 0.251 ± 0.073 |
| AAATACAC | 0.273 ± 0.038 |
| ACCGCGTC | -0.131 ± 0.011 |
| CCACATGA | 0.225 ± 0.1 |
| ATAAGAGG | 0.0841 ± 0.026 |
| GATAGCAC | 0.0754 ± 0.042 |
| ACATGTTG | 0.271 ± 0.022 |
| AATATATA | 0.235 ± 0.04 |
| GCTCACCA | -0.15 ± 0.068 |
| ATCTACTG | -0.00673 ± 0.085 |
| CCCGCCCC | 0.273 ± 0.057 |
| CGACGGTC | -0.172 ± 0.15 |
| GTTTTGTA | 0.254 ± 0.012 |
| CCTCCTAC | -0.0317 ± 0.12 |
| AACGAATC | 0.023 ± 0.089 |
| CTACATAA | 0.0871 ± 0.052 |
| ATGTATTA | 0.22 ± 0.012 |
| AATCACGT | 0.385 ± 0.046 |
